15 molecules from PubChem BioAssay (Tox21) can be followed below.

Values without a mark were called inactive. Results filed as inconclusive are left out. The source made the active and inactive calls. Unless noted, the call rests on the fitted dose curve; in most records, active means well fitted curve in the direction sought with a large enough effect in the repeat runs; inconclusive means weak or mixed curves; inactive means no such curve, though single readings can be large; an effect the other way counts as inactive or inconclusive.

A short description of test [1]: qHTS assay to test for compound auto fluorescence at 535 nm (green) in HEK293 cells (AID 720680).
Test [2] in a line: qHTS assay to test for compound auto fluorescence at 460 nm (blue) in HEK293 cell free culture (AID 720681). In a few lines:
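Test compounds were pinned into cell-free culture medium (DMEM with 10% FBS) and fluorescence was read directly at Ex/Em 405/460 nm. Signals were expressed as fluorescence equivalents of triamterene, with DMSO vehicle as control.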
(In qHTS, concentration-response curves come from the screen itself.)

Test [3] in a line: qHTS assay to test for compound auto fluorescence at 535 nm (green) in HEK293 cell free culture (AID 720682). In a few lines:
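DMEM + 10% FBS, cell-free; cpd or DMSO pinned in; Ex485/Em535 read; output as fluorescein-equivalent signal.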

Test [4] can be described thus: qHTS assay to test for compound auto fluorescence at 590 nm (red) in HEK293 cell free culture (AID 720683). In a few lines:
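Tox21 10K library compounds were pinned into cell-free DMEM with 10% FBS and fluorescence was read at excitation 540 nm. Activity is expressed as Rose Bengal sodium equivalency.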

The nature of test [5]: qHTS assay to test for compound auto fluorescence at 590 nm (red) in HepG2 cell free culture (AID 720684). In a few lines: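 Red fluorescence (540 nm excitation, 590 nm emission) was measured after compound transfer into cell-free MEM supplemented with 10% FBS. Values are equivalencies against Rose Bengal sodium.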
The nature of test [6]: qHTS assay to test for compound auto fluorescence at 460 nm (blue) in HepG2 cell free culture (AID 720685). In a few lines:
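Compound (23 nL) or DMSO pinned into cell-free MEM with 10% FBS; blue fluorescence read at 405/460 nm excitation/emission, expressed as auto-fluorescence equivalency to triamterene.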

The nature of test [7]: qHTS assay to test for compound auto fluorescence at 535 nm (green) in HepG2 cell free culture (AID 720686).
Test [8] can be described thus: qHTS assay to identify small molecule antagonists of the glucocorticoid receptor (GR) signaling pathway - cell viability counter screen (AID 720693). Further: nearly all actives have a fitted effect of over 55% in size.
Test [9] can be described thus: qHTS assay for identifying genotoxic compounds that show differential cytotoxicity against isogenic chicken DT40 cell lines with known DNA damage response pathways - wild type cell line (AID 743012). Further: nearly all actives have a fitted effect of over 60% in size. Further: potency means the concentration at half of the fitted maximal effect. In a few lines:
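Wild type DT40, 300 cells/well, ~0.5 h settle at 37 C/5% CO2; compounds in DMSO added by pintool; 40 h at 37 C/5% CO2; CellTiter-Glo, 30 min RT; luminescence.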

Test [10] in a line: qHTS assay for identifying genotoxic compounds that show differential cytotoxicity against isogenic chicken DT40 cell lines with known DNA damage response pathways - Rev3 mutant cell line (AID 743014). Further: nearly all actives have a fitted effect of over 55% in size. Further: potency means the concentration at half of the fitted maximal effect.
Test [11] can be described thus: qHTS assay for identifying genotoxic compounds that show differential cytotoxicity against isogenic chicken DT40 cell lines with known DNA damage response pathways - Rad54/Ku70 mutant cell line (AID 743015). Further: nearly all actives have a fitted effect of over 60% in size. Further: potency means the concentration at half of the fitted maximal effect.
The nature of test [12]: qHTS assay to identify small molecule antagonists of the androgen receptor (AR) signaling pathway - cell viability counter screen (AID 743033; further: nearly all actives have a fitted effect of over 45% in size).
Test [13] in a line: qHTS assay to identify small molecule antagonists of the thyroid receptor (TR) signaling pathway - cell viability counter screen (AID 743064). Further: nearly all actives have a fitted effect of over 50% in size. Further: potency means the concentration at half of the fitted maximal effect. In a few lines: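 Viability of T3-stimulated (1 nM final) GH3.TRE-Luc cells is measured by CellTiter-Fluor fluorescence after 23.5 h compound exposure at 37 °C plus 30 min reagent incubation.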
Test [14] has as its target Glucocorticoid receptor (Homo sapiens) (UniProt P04150). In words: qHTS assay to identify small molecule antagonists of the glucocorticoid receptor (GR) signaling pathway (AID 720692; active means well fitted inhibition curve with a large enough effect in the signal ratio in the repeat runs, not every such curve was filed as active; the % refers to the signal ratio). In a few lines: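 HeLa GR-bla cells; cmpd + dex 5 nM final, 18 h 37 C; LiveBLAzer B/G FRET substrate 2 h RT; fluorescence intensity read. Antagonist mode, qHTS.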
A short description of test [15]: qHTS assay to identify small molecule antagonists of the androgen receptor (AR) signaling pathway using the MDA cell line - cell viability counter screen (AID 743041; further: nearly all actives have a fitted effect of over 45% in size). The essentials: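 MDA-kb2 AR-luc human breast carcinoma cells (MMTV-luciferase, AR/GR responsive) were treated with compounds plus R1881 agonist for 16 h at 37 °C. Viability was read as CellTiter-Fluor fluorescence in the same wells as the reporter assay.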

For test [16], the target named is Glucocorticoid receptor (Homo sapiens) (UniProt P04150). In words: qHTS assay to identify small molecule agonists of the glucocorticoid receptor (GR) signaling pathway (AID 720691; active means well fitted activation curve with a large enough effect in the signal ratio in the repeat runs, not every such curve was filed as active; the % refers to the signal ratio). In a few lines:
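Fluorescence intensity from LiveBLAzer B/G FRET substrate (2 h, room temperature) reports beta-lactamase expression driven by the glucocorticoid response element in GR-bla HeLa cells after 18 h compound exposure at 37 C.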

For test [17], the target named is Androgen receptor (Homo sapiens) (UniProt P10275). In words: qHTS assay to identify small molecule antagonists of the androgen receptor (AR) signaling pathway (AID 743035; active means well fitted inhibition curve with a large enough effect in the signal ratio in the repeat runs, not every such curve was filed as active; the % refers to the signal ratio). In a few lines: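 Fluorescence from a beta-lactamase FRET substrate (LiveBLAzer B/G, 2 h, room temperature) measured inhibition of R1881-stimulated signaling in GeneBLAzer AR-UAS-bla HEK293 cells exposed to compound for 16 h at 37C.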
Chain of Androgen receptor (Homo sapiens) (P10275 whole entry, looked up): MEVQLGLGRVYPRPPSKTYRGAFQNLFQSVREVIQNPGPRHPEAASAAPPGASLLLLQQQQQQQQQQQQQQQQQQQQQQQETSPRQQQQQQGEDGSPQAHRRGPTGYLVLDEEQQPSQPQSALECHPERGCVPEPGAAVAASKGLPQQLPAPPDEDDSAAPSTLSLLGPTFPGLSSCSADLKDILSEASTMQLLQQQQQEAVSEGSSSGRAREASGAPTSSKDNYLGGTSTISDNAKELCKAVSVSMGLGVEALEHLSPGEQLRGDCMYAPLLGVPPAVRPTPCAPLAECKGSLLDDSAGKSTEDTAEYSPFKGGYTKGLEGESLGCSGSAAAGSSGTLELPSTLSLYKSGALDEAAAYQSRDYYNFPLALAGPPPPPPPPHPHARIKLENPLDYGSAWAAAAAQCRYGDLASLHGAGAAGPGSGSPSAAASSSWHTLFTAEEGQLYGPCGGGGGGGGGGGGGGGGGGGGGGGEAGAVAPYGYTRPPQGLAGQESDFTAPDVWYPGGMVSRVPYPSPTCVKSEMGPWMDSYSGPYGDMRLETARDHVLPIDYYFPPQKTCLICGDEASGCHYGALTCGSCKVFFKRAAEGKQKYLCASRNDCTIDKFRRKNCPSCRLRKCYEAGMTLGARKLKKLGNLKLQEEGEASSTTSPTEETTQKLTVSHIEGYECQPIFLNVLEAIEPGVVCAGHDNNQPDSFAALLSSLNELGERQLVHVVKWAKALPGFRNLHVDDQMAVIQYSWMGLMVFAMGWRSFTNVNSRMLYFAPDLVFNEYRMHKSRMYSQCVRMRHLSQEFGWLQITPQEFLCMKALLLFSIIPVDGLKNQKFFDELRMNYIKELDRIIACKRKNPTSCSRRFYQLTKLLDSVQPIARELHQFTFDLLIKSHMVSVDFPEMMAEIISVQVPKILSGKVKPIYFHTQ

Test [18] shares this target. In words: qHTS assay to identify small molecule agonists of the androgen receptor (AR) signaling pathway using the MDA cell line (AID 743040; further: nearly all actives have a fitted effect of over 20% in size). In a few lines: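 MDA-kb2 breast carcinoma cells stably carrying an MMTV-driven luciferase reporter (AR- and GR-responsive) were seeded and held 5 h at 37C, 0% CO2, then exposed to compounds in DMSO for 16 h. Luminescence was read 30 min after ONE-Glo addition.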

Test [19] shares this target. In words: qHTS assay to identify small molecule antagonists of the androgen receptor (AR) signaling pathway using the MDA cell line (AID 743042; further: nearly all actives have a fitted effect of over 55% in size). The essentials:
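MDA-kb2 cells (human breast carcinoma, stably carrying an MMTV-luciferase reporter responsive to AR and GR) were plated at 3,000 cells/well and preincubated 5 hr at 37C, then given compound plus R1881 agonist for 16 h. ONE-Glo luminescence was read.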

The nature of test [20]: qHTS assay to test for compound auto fluorescence at 460 nm (blue) in HepG2 cells (AID 720687). The essentials: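 Cells (2,000/well in MEM with 10% FBS) attached overnight at 37 C, then were exposed to compound or DMSO for 1 hr at 37 C, 5% CO2. Fluorescence read at Ex/Em 405/460 nm, expressed as triamterene-equivalent signal.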
On the % scale 0 is the no-effect control and ±100 the full control effect.

Chain of Glucocorticoid receptor (Homo sapiens) (P04150 whole entry, looked up): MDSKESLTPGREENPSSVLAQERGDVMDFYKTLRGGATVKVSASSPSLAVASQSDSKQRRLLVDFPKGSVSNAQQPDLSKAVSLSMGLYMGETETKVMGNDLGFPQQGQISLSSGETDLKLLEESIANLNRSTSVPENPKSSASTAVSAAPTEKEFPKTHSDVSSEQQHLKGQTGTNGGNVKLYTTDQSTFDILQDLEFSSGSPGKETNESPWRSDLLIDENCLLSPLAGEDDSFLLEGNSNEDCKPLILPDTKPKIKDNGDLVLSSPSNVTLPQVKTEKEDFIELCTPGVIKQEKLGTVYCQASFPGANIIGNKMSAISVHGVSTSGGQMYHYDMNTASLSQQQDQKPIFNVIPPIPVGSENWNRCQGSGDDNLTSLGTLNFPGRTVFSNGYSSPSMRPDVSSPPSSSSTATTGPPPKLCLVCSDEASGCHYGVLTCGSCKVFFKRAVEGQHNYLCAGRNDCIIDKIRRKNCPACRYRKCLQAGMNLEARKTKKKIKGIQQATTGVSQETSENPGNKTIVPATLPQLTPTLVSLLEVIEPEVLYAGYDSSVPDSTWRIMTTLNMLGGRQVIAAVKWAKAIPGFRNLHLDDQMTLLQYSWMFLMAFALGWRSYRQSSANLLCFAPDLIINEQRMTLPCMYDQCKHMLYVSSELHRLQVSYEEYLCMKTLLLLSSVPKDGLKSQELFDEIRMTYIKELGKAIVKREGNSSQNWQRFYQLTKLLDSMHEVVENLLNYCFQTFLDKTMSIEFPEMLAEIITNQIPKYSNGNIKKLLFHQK

With `FC(F)(F)C(Cl)(Cl)Cl`, the molecule was classed as inactive in [1], in [2], in test [3], in [4], in test [5] and in test [6]. The result in test [7], in test [8] and in test [12] was inactive. Moreover, the Potency result in test [9], in [10], in test [11] and in test [13] was “inactive” throughout.

For `Oc1ccccc1F`, the result in test [1], in [2], in [3], in [4], in test [5] and in test [6] was inactive. In addition, the outcome in test [7], in test [8] and in test [12] was inactive. Further, the Potency result in test [14], in test [9], in test [10], in test [11], in test [15] and in test [13] was “inactive” in each case.

Turning to `Cc1ccc(C(C)C)cc1O`, the molecule was called inactive in test [1], in [2], in [3], in test [4], in test [5] and in [6]. Further, the molecule was classed as inactive in [7], in [8] and in [12]. The Potency result in [16], in test [14], in test [9], in [10], in test [11] and in test [15] was “inactive” each time. For the same molecule, the Potency entry in test [13] is “inactive”.

`O=C1C=CC(=O)O1`: the molecule was called inactive in test [1], in test [2], in [3], in test [4], in test [5] and in test [6]. Besides, the call in test [7] and in test [12] was inactive. Besides, the Potency result in test [16], in test [14], in test [9], in [10], in [11] and in [15] was “inactive” in each case. Further, the Potency entry in [13] is “inactive”.

For the molecule `CN1CCN(C2=Nc3cc(F)ccc3Cc3ccccc32)CC1`, the molecule was called inactive in test [1], in test [2], in [3], in test [4], in test [5] and in [6]. Moreover, the molecule was classed as inactive in [7], in [8] and in test [19]. Besides, the Potency entry in [14], in test [17], in test [18] and in [15] was “inactive” each time. Further, the Potency in test [9] was 11.9 µM (active); in test [10] it was 8.41 µM (active); in test [11], 23.7 µM (active); in [13], 11.9 µM (active).

On to `O=C(C(Cl)Cl)N1CCOC12CCCCC2`, for which the molecule was called inactive in test [1], in test [2], in test [3], in test [4], in test [5] and in [6]. Also, the molecule was called inactive in test [7] and in test [12]. The Potency result in test [16] and in [14] was “inactive” in each case. In addition, the Potency in [10] was 6.86 µM (active).

Take `CCN(CC)CCOc1ccc(Cc2ccccc2)cc1`: the outcome in [1], in [2], in test [3], in [4], in test [5] and in [6] was inactive. The molecule was classed as inactive in test [7], in test [20] and in test [12]. Moreover, the Potency is 0.473 µM (active) in [9], 0.188 µM (active) in test [10], 0.376 µM (active) in test [11] and 11.9 µM (active) in test [13].

Consider `CCCCCCCCOC(=O)CCCCCCCCC(=O)OCCCCCCCC`, for which the result in test [1], in [2], in [3], in test [4], in test [5] and in test [6] was inactive. The molecule was classed as inactive in test [7], in test [8] and in [12]. Besides, the Potency entry in [14] and in [13] was “inactive” each time. The Potency in test [9] was 68.6 µM (active); in [10], 17.2 µM (active).

As for `CCCCNc1ccc(C(=O)OCCN(CC)CC)cc1`, the molecule was classed as inactive in [1], in test [2], in [3], in test [4], in test [5] and in test [6]. For the same molecule, the call in test [7], in test [8] and in test [12] was inactive. The Potency is 2.37 µM (active) in [9], 1.68 µM (active) in test [10] and 2.37 µM (active) in test [11]. Besides, the Potency result in test [15] is “inactive”.

On to `CC(=O)OC1C2(C)CCC(C2)C1(C)C` (stereo not given), for which the molecule was called inactive in test [1], in test [2], in test [4], in test [5], in test [6] and in test [7]. The call in test [8] and in test [12] was inactive. The Potency result in [16], in [9], in [10], in test [15] and in test [13] was “inactive” throughout.

As for `CCOC(=O)C1CC(=O)C(=C(O)C2CC2)C(=O)C1` (stereo not given), the outcome in [1], in test [2], in test [4], in [5], in test [6] and in [20] was inactive. Besides, the molecule was called inactive in [8] and in test [12]. For the same molecule, the Potency entry in test [16], in test [14], in [9], in test [10], in test [11] and in test [15] was “inactive” each time. For the same molecule, the Potency entry in test [13] was “inactive”.

On to `Cc1c[nH]c(=S)[nH]c1=O`, for which the result in test [1], in test [2], in test [4], in [5], in test [6] and in test [7] was inactive. Moreover, the call in test [8] was inactive. The Potency result in test [10], in test [11] and in test [13] was “inactive” in each case.

For `CCCCCCOc1ccc(N)cc1`, the call in test [1], in test [2], in test [4], in test [5], in [6] and in [7] was inactive. The result in test [20] and in [8] was inactive. The values for the Potency in test [9], in test [10] and in test [11] were 61.1 µM (active), 43.3 µM (active) and 54.5 µM (active), respectively. In addition, the Potency result in [15] and in test [13] was “inactive” in each case.

Consider `COC(=O)N[C@H](C(=O)N[C@@H](Cc1ccccc1)[C@@H](O)CN(Cc1ccc(-c2ccccn2)cc1)NC(=O)[C@@H](NC(=O)OC)C(C)(C)C)C(C)(C)C`, for which the molecule was classed as inactive in test [1], in test [2], in test [4], in [5], in [6] and in [7]. The outcome in test [20] and in test [8] was inactive. Further, the Potency result in [16], in [14] and in test [13] was “inactive” throughout.

`CCN(CCCc1ccccc1)CCCc1ccccc1`: the fluorescence, % of fluorescein in test [1] was 0.159% [at 18.6 µM]. Further, the fluorescence, % of fluorescent control in [2] was -0.0197% [at 18.6 µM]; in [4] it was 0.107% [at 18.6 µM]; in test [6], 0.009% [at 18.6 µM]; in test [20], -0.0033% [at 18.6 µM]. Further, the fluorescence, % of Rose Bengal in test [5] was -0.137% [at 18.6 µM]. The Potency in test [9] is 2.02 µM (active); in test [10] it was 1.27 µM (active); in [11], 2.27 µM (active). Also, in test [12], the result was inactive. Moreover, the Potency entry in [15] and in test [13] was “inactive” each time.
